An excerpt weighted towards active compounds, which were near 3.4% of everything screened.
FBW7 act – human FBW7 E3 ligase activation, primary screen | Q969H0 | AlphaScreen FBW7–phospho-cyclin E peptide binding, activator screen | normalized activity (activation), % at 26.1 µM | 0.13% of 650,000 active | AID 1259310; in the data active means normalized activity above about 1.9%;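 further: purified mutant Fbw7 with reduced substrate affinity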
Target sequence (Q969H0 whole entry, looked up): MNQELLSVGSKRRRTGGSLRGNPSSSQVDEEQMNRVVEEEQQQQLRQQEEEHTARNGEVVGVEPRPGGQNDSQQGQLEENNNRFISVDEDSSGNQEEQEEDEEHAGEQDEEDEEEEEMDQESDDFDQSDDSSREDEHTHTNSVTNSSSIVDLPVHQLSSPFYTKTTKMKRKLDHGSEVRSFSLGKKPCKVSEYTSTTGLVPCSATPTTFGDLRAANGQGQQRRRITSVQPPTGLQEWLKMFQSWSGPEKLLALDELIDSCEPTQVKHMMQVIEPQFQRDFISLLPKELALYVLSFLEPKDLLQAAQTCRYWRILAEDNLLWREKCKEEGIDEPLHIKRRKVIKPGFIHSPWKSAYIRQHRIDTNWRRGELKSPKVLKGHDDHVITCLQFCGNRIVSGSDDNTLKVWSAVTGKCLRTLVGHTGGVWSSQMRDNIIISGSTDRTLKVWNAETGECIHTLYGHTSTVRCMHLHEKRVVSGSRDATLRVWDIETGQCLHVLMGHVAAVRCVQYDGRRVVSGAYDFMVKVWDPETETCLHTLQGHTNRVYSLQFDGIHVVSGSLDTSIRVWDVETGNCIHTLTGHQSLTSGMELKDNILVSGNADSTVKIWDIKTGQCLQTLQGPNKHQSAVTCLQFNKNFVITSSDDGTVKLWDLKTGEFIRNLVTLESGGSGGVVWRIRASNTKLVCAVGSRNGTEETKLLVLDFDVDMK
TEAD-YAP inh – TEAD-YAP interaction inhibition; HEK-TIYL cells, TEAD-Gal4/YAP UAS-luciferase luminescence; 1.4% of 640,000 active; inhibition, % at 9.12 µM; in the data active means inhibition above about 32%;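 further: 0% = median of test compound wells and 100% = reference inhibitor wells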
MITF inh – blocks human microphthalmia-associated transcription factor; O75030; 0.91% of 650,000 active; inhibition, % at 2.6 µM; AlphaScreen MITF homodimerization, bead proximity signal; in the data active means inhibition above about 50%;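 further: 0% = vehicle wells with protein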
GPR151 ag – activates the human receptor GPR151; AID 1508602; PathHunter beta-arrestin GPR151 cells, luminescence; 1% of 650,000 active; Q8TDV0; activation, % at 11.2 µM; in the data active means activation above about 4.9%;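 further: 0% = median of compound wells and 100% = cells with positive control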
Numbers without * were called inactive.

For CCc1ccc(NC(=O)CSc2nc3ccccc3c3nc(C)nn23)cc1 the results were FBW7 act 0.0, TEAD-YAP inh 62.3*, MITF inh 9.7 and GPR151 ag 0.1.
`N#C/C(=C/c1ccccc1O)C(=O)Nc1ccc(O)cc1` gave FBW7 act 0.1, TEAD-YAP inh 70.5*, MITF inh 3.4 and GPR151 ag -7.4.
Screening O=C(CSc1nnc(-c2cccc([N+](=O)[O-])c2)n1-c1ccccc1)Nc1nccs1 returned FBW7 act -0.1, TEAD-YAP inh 44.4*, MITF inh -8.0 and GPR151 ag 0.2.
Screening O=C(/C=C/c1ccc(Br)o1)Nc1ccc(Br)cc1 returned FBW7 act -0.2, TEAD-YAP inh -29.0, MITF inh 1.7 and GPR151 ag 2.3.
O=C(/C=C/Nc1ccccc1Br)c1ccccn1 was read as FBW7 act 0.1, TEAD-YAP inh 91.6*, MITF inh 8.0 and GPR151 ag -6.6.
For Nc1nc(N2CCOCC2)nc2c1ncn2-c1ccsc1 the results were FBW7 act 0.7, TEAD-YAP inh 42.1*, MITF inh 5.3 and GPR151 ag 1.9.
Screening C=CCn1c(SCC(=O)Nc2sccc2C(N)=O)nnc1-c1ccccc1 returned FBW7 act 0.2, TEAD-YAP inh 26.4, MITF inh 5.1 and GPR151 ag -0.7.
Screening COc1nc(Nc2cccc(C)c2)nc(N2CCCCC2)n1 returned FBW7 act 0.0, TEAD-YAP inh -7.2, MITF inh 13.9 and GPR151 ag 0.0.
`CCOc1ccccc1-c1cc(C(=O)N/N=C(\C)c2cccs2)[nH]n1` gave FBW7 act 0.0, TEAD-YAP inh 48.7*, MITF inh 11.1 and GPR151 ag -0.4.
`CCc1nnc(NC(=O)CSc2nc3sc(C)c(C)c3c(=O)[nH]2)s1` gave FBW7 act 0.2, TEAD-YAP inh -8.4, MITF inh 4.8 and GPR151 ag 1.2.
CCn1nnc2c(NCc3ccc4[nH]c(C)cc4c3)ncnc21 was read as FBW7 act -0.4, TEAD-YAP inh 65.5*, MITF inh 17.4 and GPR151 ag 3.0.
Screening c1ccc(CN2CCC(Nc3nc(Nc4ccc(N5CCOCC5)cc4)c4ncn(-c5ccsc5)c4n3)CC2)cc1 returned FBW7 act 0.0, TEAD-YAP inh 49.1*, MITF inh -4.5 and GPR151 ag -1.7.
Screening CN(C)C(=O)Cn1c(SCC(=O)N2CCCc3ccccc32)nc2ccccc21 returned FBW7 act 0.1, TEAD-YAP inh 34.6*, MITF inh -6.1 and GPR151 ag -0.2.
CCn1c(C(CC(C)C)NC(=O)Cc2ccc(OC)cc2)nc2cccnc21 (centres undefined) was read as FBW7 act -0.1, TEAD-YAP inh -0.1, MITF inh 2.3 and GPR151 ag -0.8.
CC(C)CNc1nccn2c(-c3cccc4cccnc34)cnc12 was read as FBW7 act -0.1, TEAD-YAP inh 41.7*, MITF inh -12.2 and GPR151 ag 0.6.
For CC(C)CS(=O)(=O)C1=NSC2=NC(=O)/C(=C\c3ccc([N+](=O)[O-])o3)C(=N)N21 the results were FBW7 act -0.3, TEAD-YAP inh 0.2, MITF inh 65.5* and GPR151 ag -0.3.
For O=c1n(Cc2ccc(Cl)cc2Cl)c2cc(N3CCOCC3)c([N+](=O)[O-])cc2n1Cc1ccc(Cl)cc1Cl the results were FBW7 act -0.1, TEAD-YAP inh -0.3, MITF inh -11.8 and GPR151 ag -1.3.
`O=C(O)c1cc(Br)cc2c1N[C@@H](c1ccc(F)cc1)[C@H]1CC=C[C@@H]21` gave FBW7 act -0.4, TEAD-YAP inh -3.4, MITF inh 78.5* and GPR151 ag -1.2.
COc1cc(C(=O)N/N=C/c2ccc([N+](=O)[O-])o2)cc(OC)c1OC was read as FBW7 act 0.1, TEAD-YAP inh 34.1*, MITF inh 12.9 and GPR151 ag -0.8.
Cc1ccc(C)n1-c1ccc(C(=O)O)c(C(=O)O)c1 was read as FBW7 act -0.7, TEAD-YAP inh 1.3, MITF inh -31.1 and GPR151 ag 0.1.
`CN(C)S(=O)(=O)Nc1ccc(OCc2ccccc2)cc1` gave FBW7 act 1.9*, TEAD-YAP inh -23.2, MITF inh 12.0 and GPR151 ag -1.4.
For CCCCN(CC)C(=O)CSc1nc2n[nH]c(C)c2c(=N)n1-c1cccc(OC)c1 the results were FBW7 act 0.8, TEAD-YAP inh 23.6, MITF inh 24.7 and GPR151 ag -0.9.
Screening CCN(CC)CCN(C)C(=O)Nc1ccc(NC(=O)N(C)CCN(CC)CC)cc1 returned FBW7 act -0.1, TEAD-YAP inh -4.6, MITF inh 2.5 and GPR151 ag 1.3.
